In PubChem BioAssay (EPA / NIEHS):
Inconclusive results are not listed. The source made the active and inactive calls. The calls were made as follows, unless noted: active = hit-call score of the fitted dose curve at least 0.9, where 1 is the maximum; inconclusive = response in the unintended direction; inactive = score below 0.9.

What was measured:
[1] = target: Nuclear receptor subfamily 1 group I member 3 (Homo sapiens) (UniProt Q14994); experiment: ATG_CAR_TRANS: Attagene TRANS-FACTORIAL HepG2 Assay for human Constitutive Androstane Receptor (CAR) (AID 2282969); settings: HepG2 Attagene TRANS-FACTORIAL CAR reporter;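 also: activators raise reporter mRNA above DMSO so AC50 marks induction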
Method in brief: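 Readout is reporter mRNA induction, quantified by fluorescent primer extension and capillary electrophoresis after RT-PCR. Cells were HepG2 transiently carrying chimeric NR-Gal4 constructs with GAL4-UAS reporters, treated for 24 h; activity scored upward from DMSO.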

[2] = target: Estrogen receptor (Homo sapiens) (UniProt P03372); experiment: ATG_ERa_TRANS: Attagene TRANS-FACTORIAL HepG2 Assay for human Estrogen Receptor alpha (ERa) (AID 2282970); settings: HepG2 Attagene TRANS ERa GAL4 reporter, mRNA
Method in brief: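 HepG2 cells transiently transfected with multiplexed GAL4-UAS reporter units; ERa activity read via exogenous chimeric NR-Gal4 protein. After 24 hour compound exposure, reporter mRNA measured by RT-PCR with 6-FAM labelling and capillary electrophoresis; gain-of-signal fitted relative to DMSO.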

[3] = target: X-box-binding protein 1 (Homo sapiens) (UniProt P17861); experiment: ATG_Xbp1_CIS: Attagene CIS-FACTORIAL HepG2 Assay for human X-box Binding Protein 1 (XBP1) (AID 2282972; active = hit-call score of the fitted dose curve at least 0.9, where 1 is the maximum; inactive = score below 0.9); settings: HepG2 XBP1 cis-element reporter, Attagene multiplex; actives raise or lower the signal
Method in brief: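 HepG2 cells transiently transfected with multiple cis-element reporter units report endogenous TF activity; 24 h exposure, then reporter mRNA measured by RT-PCR, 6-FAM labelling, HpaI digestion and capillary electrophoresis. Bidirectional fitting versus DMSO.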

[4] = ATG_M_19_TRANS: Attagene TRANS-FACTORIAL HepG2 Assay for M19 Transcription Factor (Internal Marker) (AID 2282974); settings: HepG2 Attagene TRANS-FACTORIAL M19 internal marker reporter
Method in brief: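 Fluorescence of 6-FAM-labelled reporter cDNA fragments, separated by capillary electrophoresis, served as the readout. These derived from HepG2 cells carrying transfected GAL4-UAS reporter units after 24 h dosing, with DMSO as negative control.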

[5] = target: Glucocorticoid receptor (Homo sapiens) (UniProt P04150); experiment: ATG_GR_TRANS: Attagene TRANS-FACTORIAL HepG2 Assay for human Glucocorticoid Receptor (GR) (AID 2282978); settings: HepG2 Attagene TRANS GR reporter, mRNA transcription;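 also: activators score as hits since higher reporter transcript over DMSO is fitted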
Method in brief: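 Fluorescent capillary-electrophoresis quantitation of reporter mRNA is the readout, taken 24 h after dosing human HepG2 cells carrying transiently transfected GAL4-UAS reporter units activated by chimeric NR-GAL4 fusions; activity scored as induction over DMSO.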

[6] = target: Oxysterols receptor LXR-alpha (Homo sapiens) (UniProt Q13133); experiment: ATG_LXRa_TRANS: Attagene TRANS-FACTORIAL HepG2 Assay for human Liver X Receptor alpha (LXRa) (AID 2282980); settings: HepG2 Attagene TRANS reporter, LXRa transactivation
Method in brief: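 HepG2 cells were transiently transfected with multiplexed reporter units driven by chimeric LXRa–GAL4 fusion proteins, then dosed for 24 h. Reporter mRNA was quantified by RT-PCR, fluorescent labelling and capillary electrophoresis; gain of signal fitted against DMSO baseline.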

[7] = ATG_M_32_TRANS: Attagene TRANS-FACTORIAL HepG2 Assay for M32 Transcription Factor (Internal Marker) (AID 2282984); settings: HepG2 Attagene TRANS M32 internal marker reporter
Method in brief: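 Measures reporter mRNA induction in human HepG2 liver cells after 24 h chemical treatment. Transcripts from transiently transfected GAL4-UAS reporter units are amplified, fluorescently labelled and sized by capillary electrophoresis; gain of signal relative to DMSO.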

[8] = target: Transcriptional activator Myb (Homo sapiens) (UniProt P10242); experiment: ATG_Myb_CIS: Attagene CIS-FACTORIAL HepG2 Assay for human Myeloblastosis (Myb) Proto-Oncogene Transcription Factor (AID 2282986; active = hit-call score of the fitted dose curve at least 0.9, where 1 is the maximum; inactive = score below 0.9); settings: HepG2 Attagene CIS-FACTORIAL Myb reporter transcription; actives raise or lower the signal
Method in brief: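 Reporter transcript levels, quantified by fluorescent RT-PCR and capillary electrophoresis, serve as the read-out. Transfected HepG2 cells carrying cis-promoter reporter units are dosed for 24 hours, and curves are fitted bidirectionally against DMSO controls.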

[9] = target: Nuclear respiratory factor 1 (Homo sapiens) (UniProt Q16656); experiment: ATG_NRF1_CIS: Attagene CIS-FACTORIAL HepG2 Assay for human Nuclear Respiratory Factor 1 (NRF1) Orphan Gene (AID 2282987; active = hit-call score of the fitted dose curve at least 0.9, where 1 is the maximum; inactive = score below 0.9); settings: HepG2 NRF1 cis-element reporter, Attagene multiplex; actives raise or lower the signal
Method in brief: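 Multiplexed cis-reporter assay, HepG2 cells, 24 h treatment. Total RNA → oligo(dT) RT → PCR with reporter-specific primers → 6-FAM primer extension → HpaI cut → CE. Bidirectional fit vs DMSO.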

[10] = ATG_NFI_CIS: Attagene CIS-FACTORIAL HepG2 Assay for human Nuclear Factor I (NFI) (AID 2282989; active = hit-call score of the fitted dose curve at least 0.9, where 1 is the maximum; inactive = score below 0.9); settings: HepG2 cis-regulatory reporter, NFI response element transcription; actives raise or lower the signal
Method in brief: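 Reporter transcripts were measured by RT-PCR with fluorescent primer extension and capillary electrophoresis 24 h post-treatment. HepG2 cells carried transiently transfected cis-regulated reporter constructs reporting endogenous factor activity; gain or loss fitted against DMSO baseline.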

[11] = target: Myc proto-oncogene protein (Homo sapiens) (UniProt P01106); experiment: ATG_Myc_CIS: Attagene CIS-FACTORIAL HepG2 Assay for human Myelocytomatosis (Myc) Proto-Oncogene Transcription Factor (AID 2282990; active = hit-call score of the fitted dose curve at least 0.9, where 1 is the maximum; inactive = score below 0.9); settings: HepG2, Attagene cis-reporter transcription factor activity; actives raise or lower the signal
Method in brief: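 HepG2, transient MRTU transfection (cis promoters, endogenous TFs); 24 h dosing; TriZol RNA → oligo(dT) RT → PCR → 6-FAM primer extension → HpaI cut → CE. Bidirectional fit vs DMSO.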

[12] = ATG_GAL4_TRANS: Attagene TRANS-FACTORIAL HepG2 Assay for GAL4 (Internal Marker) (AID 2282976); settings: HepG2 Attagene TRANS GAL4 internal marker reporter
Method in brief: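 HepG2 cells transiently transfected with multiplexed GAL4-UAS reporter constructs were dosed for 24 h. Reporter mRNA was measured by RT-PCR, 6-FAM primer extension, HpaI digestion and capillary electrophoresis, and gain of signal was fitted relative to DMSO.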

[13] = target: Estrogen-related receptor gamma (Homo sapiens) (UniProt P62508); experiment: ATG_ERRg_TRANS: Attagene TRANS-FACTORIAL HepG2 Assay for human Estrogen-Related Receptor gamma (ERRg) (AID 2282977); settings: HepG2 Attagene TRANS reporter, ERRg transactivation;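 also: hits increase reporter signal over DMSO so potencies reflect activators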
Method in brief: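 HepG2 cells transiently transfected with multiplexed GAL4-UAS reporter units driven by chimeric NR-Gal4 proteins; 24 h exposure. Reporter mRNA quantified by RT-PCR, fluorescent labelling, HpaI digestion and capillary electrophoresis; gain of signal vs DMSO.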

[14] = target: Oxysterols receptor LXR-beta (Homo sapiens) (UniProt P55055); experiment: ATG_LXRb_TRANS: Attagene TRANS-FACTORIAL HepG2 Assay for human Liver X Receptor beta (LXRb) (AID 2282981); settings: HepG2 Attagene TRANS GAL4-LXRb reporter, mRNA
Method in brief: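 Transient transfection HepG2 (multiplexed RTUs, GAL4-UAS); NR-Gal4 chimera; 24 h exposure; RNA → RT-PCR → 6-FAM primer extension → HpaI → CE; increase vs DMSO.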

[15] = ATG_M_06_TRANS: Attagene TRANS-FACTORIAL HepG2 Assay for M06 Transcription Factor (Internal Marker) (AID 2282983); settings: HepG2 Attagene TRANS M06 internal marker reporter
Method in brief: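 HepG2 cells transiently transfected with multiplexed GAL4-UAS reporter transcription units; after 24 h compound exposure, reporter mRNA measured by RT-PCR, FAM-labelled primer extension, HpaI digestion and capillary electrophoresis. Gain-of-signal fitted versus DMSO baseline; background control readout.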

[16] = target: Nuclear receptor subfamily 4 group A member 2 (Homo sapiens) (UniProt P43354); experiment: ATG_NURR1_TRANS: Attagene TRANS-FACTORIAL HepG2 Assay for human Nuclear Receptor Related Protein 1 (NURR1) (AID 2282985); settings: HepG2 Attagene TRANS reporter, mRNA readout
Method in brief: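 Transient transfection of HepG2, human liver cells, with multiple GAL4-UAS reporter transcription units. Cells dosed 24 h, RNA isolated, reverse-transcribed, PCR-amplified, FAM-labelled, HpaI-digested, sized by capillary electrophoresis. DMSO served as negative control.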

[17] = target: Bile acid receptor (Homo sapiens) (UniProt Q96RI1); experiment: ATG_FXR_TRANS: Attagene TRANS-FACTORIAL HepG2 Assay for Farnesoid X Receptor (FXR) (AID 2282979); settings: HepG2 Attagene TRANS FXR-GAL4 reporter transcription;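 also: hits raise reporter mRNA above DMSO so AC50 marks FXR activation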
Method in brief: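 HepG2 cells transiently transfected with reporter constructs in which a chimeric FXR-GAL4 protein drives a GAL4-UAS reporter; 24 h compound exposure. Reporter mRNA measured by RT-PCR, FAM labelling, HpaI digestion and capillary electrophoresis; gain-of-signal versus DMSO.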

[18] = target: Steroid hormone receptor ERR1 (Homo sapiens) (UniProt P11474); experiment: ATG_ERRa_TRANS: Attagene TRANS-FACTORIAL HepG2 Assay for human Estrogen-Related Receptor alpha (ERRa) (AID 2282971); settings: HepG2 Attagene TRANS reporter, ERRa transactivation
Method in brief: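 HepG2 cells transiently transfected with multiplexed GAL4-UAS reporter units reading chimeric ERRa-Gal4 activity; 24 h compound exposure. Reporter mRNA measured by RT-PCR, 6-FAM labelling, HpaI digest and capillary electrophoresis; gain of signal fitted versus DMSO baseline.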

[19] = target: Androgen receptor (Homo sapiens) (UniProt P10275); experiment: ATG_AR_TRANS: Attagene TRANS-FACTORIAL HepG2 Assay for human Androgen Receptor (AR) (AID 2282973); settings: HepG2 Attagene TRANS-FACTORIAL AR reporter transcription
Method in brief: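 HepG2 cells transiently transfected with multiplexed GAL4-UAS reporter units and chimeric NR-Gal4 fusion; 24 h compound exposure. Reporter mRNA measured by RT-PCR, 6-FAM labelling, HpaI digestion and capillary electrophoresis; gain-of-signal fitted relative to DMSO baseline.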

[20] = target: Hepatocyte nuclear factor 4-alpha (Homo sapiens) (UniProt P41235); experiment: ATG_HNF4a_TRANS: Attagene TRANS-FACTORIAL HepG2 Assay for human Hepatocyte Nuclear Factor 4 alpha (HNF4a) (AID 2282982); settings: HepG2 HNF4a transactivation reporter, mRNA readout
Method in brief: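 Readout is fluorescent reporter-transcript fragments resolved by capillary electrophoresis after RT-PCR from HepG2 cells dosed for 24 h. Cells carried transfected GAL4-UAS reporter constructs measuring exogenous NR-GAL4 chimera activity; DMSO served as baseline.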

Measured: outcome

Myc proto-oncogene protein (Homo sapiens), sequence (P01106 whole entry, looked up): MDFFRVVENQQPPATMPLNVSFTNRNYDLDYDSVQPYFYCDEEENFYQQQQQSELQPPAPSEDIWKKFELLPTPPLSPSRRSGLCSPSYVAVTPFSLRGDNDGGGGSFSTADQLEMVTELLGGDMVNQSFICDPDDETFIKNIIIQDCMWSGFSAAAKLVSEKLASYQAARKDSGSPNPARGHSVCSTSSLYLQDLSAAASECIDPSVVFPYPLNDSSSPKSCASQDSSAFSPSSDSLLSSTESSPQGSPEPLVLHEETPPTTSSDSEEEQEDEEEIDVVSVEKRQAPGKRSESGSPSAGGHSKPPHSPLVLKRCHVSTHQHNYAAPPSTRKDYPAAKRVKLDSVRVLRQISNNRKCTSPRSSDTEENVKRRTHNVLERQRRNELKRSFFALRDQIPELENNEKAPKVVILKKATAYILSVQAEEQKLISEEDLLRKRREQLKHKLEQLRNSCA
Glucocorticoid receptor (Homo sapiens), sequence (P04150 whole entry, looked up, the tested form may be a part): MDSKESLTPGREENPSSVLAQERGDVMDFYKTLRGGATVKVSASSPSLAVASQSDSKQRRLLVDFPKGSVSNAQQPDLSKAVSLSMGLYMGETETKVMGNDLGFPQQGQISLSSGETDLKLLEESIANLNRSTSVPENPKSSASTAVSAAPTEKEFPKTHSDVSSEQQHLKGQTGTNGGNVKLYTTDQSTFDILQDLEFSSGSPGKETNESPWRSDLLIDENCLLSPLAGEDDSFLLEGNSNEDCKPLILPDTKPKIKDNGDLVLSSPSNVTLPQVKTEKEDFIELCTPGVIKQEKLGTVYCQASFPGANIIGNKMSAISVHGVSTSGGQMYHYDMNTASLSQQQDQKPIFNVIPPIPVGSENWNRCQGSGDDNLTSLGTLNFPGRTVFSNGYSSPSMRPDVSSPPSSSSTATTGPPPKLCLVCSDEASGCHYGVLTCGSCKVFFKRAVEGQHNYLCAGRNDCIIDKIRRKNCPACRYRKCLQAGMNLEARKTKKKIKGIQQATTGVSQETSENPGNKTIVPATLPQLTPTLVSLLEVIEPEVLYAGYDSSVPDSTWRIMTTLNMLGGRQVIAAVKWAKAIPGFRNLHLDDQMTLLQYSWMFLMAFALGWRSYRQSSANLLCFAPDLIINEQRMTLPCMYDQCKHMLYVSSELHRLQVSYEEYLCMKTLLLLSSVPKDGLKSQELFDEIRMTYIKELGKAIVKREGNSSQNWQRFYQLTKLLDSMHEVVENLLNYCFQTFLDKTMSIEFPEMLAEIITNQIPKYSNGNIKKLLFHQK
Nuclear receptor subfamily 1 group I member 3 (Homo sapiens), sequence (Q14994 whole entry, looked up, the tested form may be a part): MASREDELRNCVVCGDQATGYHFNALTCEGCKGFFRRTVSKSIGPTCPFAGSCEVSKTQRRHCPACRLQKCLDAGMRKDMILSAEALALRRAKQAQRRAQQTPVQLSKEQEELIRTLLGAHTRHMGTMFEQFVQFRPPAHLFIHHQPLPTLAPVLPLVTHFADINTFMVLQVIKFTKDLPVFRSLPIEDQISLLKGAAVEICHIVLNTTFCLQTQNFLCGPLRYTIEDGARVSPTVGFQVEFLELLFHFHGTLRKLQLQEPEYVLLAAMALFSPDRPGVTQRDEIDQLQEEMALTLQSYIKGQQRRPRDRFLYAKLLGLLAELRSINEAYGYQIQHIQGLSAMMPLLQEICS
Transcriptional activator Myb (Homo sapiens), sequence (P10242 whole entry, looked up): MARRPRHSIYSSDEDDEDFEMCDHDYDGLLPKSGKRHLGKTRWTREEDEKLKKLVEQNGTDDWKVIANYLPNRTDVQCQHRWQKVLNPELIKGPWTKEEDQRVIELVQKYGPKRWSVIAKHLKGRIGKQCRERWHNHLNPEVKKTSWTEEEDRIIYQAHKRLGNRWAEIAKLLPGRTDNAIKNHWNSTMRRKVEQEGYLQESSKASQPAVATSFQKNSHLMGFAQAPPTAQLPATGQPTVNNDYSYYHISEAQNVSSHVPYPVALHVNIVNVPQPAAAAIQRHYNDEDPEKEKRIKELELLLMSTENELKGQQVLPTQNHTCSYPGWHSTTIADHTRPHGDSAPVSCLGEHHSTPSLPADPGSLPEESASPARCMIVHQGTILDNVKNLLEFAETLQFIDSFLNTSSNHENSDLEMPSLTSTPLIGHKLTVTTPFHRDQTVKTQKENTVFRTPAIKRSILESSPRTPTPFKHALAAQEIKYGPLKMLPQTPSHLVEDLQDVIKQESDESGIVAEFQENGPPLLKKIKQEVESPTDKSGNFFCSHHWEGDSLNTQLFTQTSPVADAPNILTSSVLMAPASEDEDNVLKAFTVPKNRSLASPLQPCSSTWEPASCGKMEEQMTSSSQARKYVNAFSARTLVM
X-box-binding protein 1 (Homo sapiens), sequence (P17861 whole entry, looked up): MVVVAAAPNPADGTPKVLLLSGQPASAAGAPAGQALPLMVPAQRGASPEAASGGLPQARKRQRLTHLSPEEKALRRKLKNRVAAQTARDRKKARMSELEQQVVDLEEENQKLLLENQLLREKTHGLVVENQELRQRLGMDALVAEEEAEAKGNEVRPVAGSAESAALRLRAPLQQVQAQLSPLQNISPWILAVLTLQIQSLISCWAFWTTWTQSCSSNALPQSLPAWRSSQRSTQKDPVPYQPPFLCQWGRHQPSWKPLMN
Estrogen receptor (Homo sapiens), sequence (P03372 whole entry, looked up, the tested form may be a part): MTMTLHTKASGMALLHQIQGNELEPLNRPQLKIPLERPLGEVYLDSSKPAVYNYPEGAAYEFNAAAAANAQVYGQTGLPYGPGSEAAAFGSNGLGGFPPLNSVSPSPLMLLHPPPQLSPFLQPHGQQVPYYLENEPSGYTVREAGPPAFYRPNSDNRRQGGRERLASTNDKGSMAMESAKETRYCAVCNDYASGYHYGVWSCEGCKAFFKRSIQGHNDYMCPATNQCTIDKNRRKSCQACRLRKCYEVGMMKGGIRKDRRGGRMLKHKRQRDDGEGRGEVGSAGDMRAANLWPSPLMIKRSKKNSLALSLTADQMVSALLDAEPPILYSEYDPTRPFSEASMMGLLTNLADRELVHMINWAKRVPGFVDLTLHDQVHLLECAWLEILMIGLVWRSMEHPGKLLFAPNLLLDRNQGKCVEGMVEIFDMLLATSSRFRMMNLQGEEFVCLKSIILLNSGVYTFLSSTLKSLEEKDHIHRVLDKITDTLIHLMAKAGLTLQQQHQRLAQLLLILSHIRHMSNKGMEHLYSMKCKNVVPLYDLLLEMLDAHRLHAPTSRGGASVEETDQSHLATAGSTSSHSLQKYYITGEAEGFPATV
Oxysterols receptor LXR-alpha (Homo sapiens), sequence (Q13133 whole entry, looked up, the tested form may be a part): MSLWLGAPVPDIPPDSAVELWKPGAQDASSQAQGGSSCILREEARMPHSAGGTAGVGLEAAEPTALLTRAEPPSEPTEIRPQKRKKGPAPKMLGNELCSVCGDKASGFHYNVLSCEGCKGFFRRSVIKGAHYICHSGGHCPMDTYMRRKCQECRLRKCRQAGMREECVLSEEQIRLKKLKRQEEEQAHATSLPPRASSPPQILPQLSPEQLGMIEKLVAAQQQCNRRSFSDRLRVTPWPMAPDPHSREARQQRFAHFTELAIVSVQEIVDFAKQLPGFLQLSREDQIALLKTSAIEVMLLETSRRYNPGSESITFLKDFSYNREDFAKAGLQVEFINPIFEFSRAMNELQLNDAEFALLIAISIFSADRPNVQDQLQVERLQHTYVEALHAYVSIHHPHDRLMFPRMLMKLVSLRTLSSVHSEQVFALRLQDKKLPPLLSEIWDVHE
Nuclear respiratory factor 1 (Homo sapiens), sequence (Q16656 whole entry, looked up): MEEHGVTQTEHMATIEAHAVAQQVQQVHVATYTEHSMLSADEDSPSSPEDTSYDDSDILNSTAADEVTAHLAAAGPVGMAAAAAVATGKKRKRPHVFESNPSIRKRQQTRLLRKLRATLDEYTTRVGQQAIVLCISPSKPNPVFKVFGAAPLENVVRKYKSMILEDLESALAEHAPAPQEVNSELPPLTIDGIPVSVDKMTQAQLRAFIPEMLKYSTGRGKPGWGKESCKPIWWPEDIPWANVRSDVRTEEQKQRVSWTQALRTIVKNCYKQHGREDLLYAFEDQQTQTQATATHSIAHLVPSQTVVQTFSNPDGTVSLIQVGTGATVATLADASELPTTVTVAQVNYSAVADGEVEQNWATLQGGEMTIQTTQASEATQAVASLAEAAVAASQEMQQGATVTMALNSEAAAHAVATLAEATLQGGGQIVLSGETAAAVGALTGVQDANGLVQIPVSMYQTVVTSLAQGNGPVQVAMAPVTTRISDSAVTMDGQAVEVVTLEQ
Bile acid receptor (Homo sapiens), sequence (Q96RI1 whole entry, looked up, the tested form may be a part): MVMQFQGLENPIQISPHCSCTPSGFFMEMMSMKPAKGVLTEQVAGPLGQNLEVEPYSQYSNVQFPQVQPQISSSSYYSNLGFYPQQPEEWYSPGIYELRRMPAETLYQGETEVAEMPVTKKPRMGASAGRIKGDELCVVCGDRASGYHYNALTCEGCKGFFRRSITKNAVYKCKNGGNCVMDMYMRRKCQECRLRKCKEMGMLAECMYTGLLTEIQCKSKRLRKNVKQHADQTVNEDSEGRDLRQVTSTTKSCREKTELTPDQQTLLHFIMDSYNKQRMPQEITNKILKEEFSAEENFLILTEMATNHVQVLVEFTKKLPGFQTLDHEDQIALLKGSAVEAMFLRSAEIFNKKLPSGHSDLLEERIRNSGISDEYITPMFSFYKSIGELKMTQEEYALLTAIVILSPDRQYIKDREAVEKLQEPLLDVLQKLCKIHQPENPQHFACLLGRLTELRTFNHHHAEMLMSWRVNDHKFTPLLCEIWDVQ
Oxysterols receptor LXR-beta (Homo sapiens), sequence (P55055 whole entry, looked up, the tested form may be a part): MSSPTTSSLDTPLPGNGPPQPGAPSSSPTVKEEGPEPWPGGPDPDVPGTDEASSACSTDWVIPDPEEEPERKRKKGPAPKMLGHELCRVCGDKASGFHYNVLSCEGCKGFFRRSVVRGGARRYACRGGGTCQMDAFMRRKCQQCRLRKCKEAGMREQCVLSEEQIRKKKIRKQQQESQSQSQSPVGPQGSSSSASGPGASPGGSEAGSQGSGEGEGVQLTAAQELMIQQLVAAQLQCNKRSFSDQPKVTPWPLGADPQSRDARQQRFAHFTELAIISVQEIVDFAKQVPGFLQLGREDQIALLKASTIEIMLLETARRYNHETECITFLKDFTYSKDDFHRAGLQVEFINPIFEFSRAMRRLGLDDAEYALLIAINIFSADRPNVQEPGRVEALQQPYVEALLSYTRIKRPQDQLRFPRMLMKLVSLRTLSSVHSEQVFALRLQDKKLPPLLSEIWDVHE

C=CCCl
inactive: [1] | [2] | [3] | [4] | [5] | [6] | [7] | [8] | [9] | [10] | [11]

CS(=O)(=O)c1ccc(C(=O)C2C(=O)CCCC2=O)c(Cl)c1COCC(F)(F)F
inactive: [1] | [2] | [3] | [4] | [12] | [13] | [6] | [14] | [15] | [7] | [8] | [9] | [10] | [11]

Cc1cc(-c2cc(C)c(N)c(C)c2)cc(C)c1N
inactive: [1] | [2] | [3] | [4] | [5] | [6] | [7] | [16] | [8] | [9] | [10] | [11]

O=C(NC(=O)c1c(F)cccc1F)Nc1ccc(Cl)cc1
inactive: [1] | [2] | [3] | [4] | [17] | [6] | [7] | [16] | [8] | [9] | [10] | [11]

Cc1ccc(CCl)cc1
inactive: [1] | [2] | [18] | [3] | [19] | [12] | [5] | [17] | [14] | [20] | [15] | [7] | [8] | [9] | [10] | [11]
